According to PubChem BioAssay (NCI):
The panel holds about 83,000 compounds, 20% with a hit somewhere; the sample as a whole holds those more often.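 Percent growth is the endpoint: 0 to 100 indicates growth inhibition (40 means 60% inhibition), 0 means no net growth, and negative values indicate cell death.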

Legend:
Assay in all cases: NCI-60 one-dose screen, 48 h (100 = growth as untreated, 0 = no growth, -100 = all killed)
Conditions in all cases: 10 µM unless noted; active means growth percent below 10; inactive means the rest
DU-145 prostate = test system: DU-145 prostate
K-562 leukemia = test system: K-562 leukemia
MALME-3M melanoma = test system: MALME-3M melanoma
MDA-MB-231 breast = test system: MDA-MB-231 breast
RXF 393 renal = test system: RXF 393 renal
SF-268 CNS = test system: SF-268 CNS
SF-295 CNS = test system: SF-295 CNS
SF-539 CNS = test system: SF-539 CNS
UACC-257 melanoma = test system: UACC-257 melanoma
M14 melanoma = test system: M14 melanoma
HCT-15 colon = test system: HCT-15 colon
HT29 colon = test system: HT29 colon
SNB-75 CNS = test system: SNB-75 CNS
SNB-19 CNS = test system: SNB-19 CNS
U251 CNS = test system: U251 CNS
PC-3 prostate = test system: PC-3 prostate
SK-MEL-5 melanoma = test system: SK-MEL-5 melanoma
UACC-62 melanoma = test system: UACC-62 melanoma
LOX IMVI melanoma = test system: LOX IMVI melanoma
SK-MEL-28 melanoma = test system: SK-MEL-28 melanoma

Measured: growth

CC(C)OC(=O)Nc1cc(F)ccc1F
inactive: DU-145 prostate 110% | K-562 leukemia 97.4% | MALME-3M melanoma 92.7% | MDA-MB-231 breast 97% | RXF 393 renal 106% | SF-268 CNS 103% | SF-295 CNS 97.5% | SF-539 CNS 92.1% | UACC-257 melanoma 96.9% | M14 melanoma 96.6% | HCT-15 colon 105% | HT29 colon 98.3% | SNB-75 CNS 95.3% | SNB-19 CNS 96.2% | U251 CNS 100% | PC-3 prostate 99.7% | SK-MEL-5 melanoma 101% | UACC-62 melanoma 94.1% | LOX IMVI melanoma 106% | SK-MEL-28 melanoma 102%

CCOC(=O)C(c1ccccc1)N1C(=O)c2ccccc2C1=O (stereo not given)
inactive: DU-145 prostate 107% | K-562 leukemia 114% | MALME-3M melanoma 94.9% | MDA-MB-231 breast 103% | RXF 393 renal 105% | SF-268 CNS 99.7% | SF-295 CNS 100% | SF-539 CNS 97.9% | UACC-257 melanoma 91.9% | M14 melanoma 96.7% | HCT-15 colon 97.3% | HT29 colon 102% | SNB-75 CNS 91.1% | SNB-19 CNS 100% | U251 CNS 93.8% | PC-3 prostate 98.4% | SK-MEL-5 melanoma 100% | UACC-62 melanoma 95% | LOX IMVI melanoma 91.4% | SK-MEL-28 melanoma 99.2%

COc1ccc2nc3cc(Cl)ccc3c(Nc3ccc(O)cc3)c2c1
inactive: DU-145 prostate 48.4% | K-562 leukemia 54.8% | MALME-3M melanoma 83.5% | MDA-MB-231 breast 84.4% | RXF 393 renal 83.2% | SF-268 CNS 72.8% | SF-295 CNS 84.9% | SF-539 CNS 80.8% | UACC-257 melanoma 102% | M14 melanoma 94.8% | HCT-15 colon 52.9% | HT29 colon 57.9% | SNB-75 CNS 89.6% | SNB-19 CNS 81.9% | U251 CNS 70.5% | PC-3 prostate 89.2% | SK-MEL-5 melanoma 88.6% | UACC-62 melanoma 80.4% | LOX IMVI melanoma 43.5% | SK-MEL-28 melanoma 107%

COc1ccc2c(c1)c(-c1noc(-c3cn(C)c4ncc(F)cc34)n1)cn2C
inactive: DU-145 prostate 82.4% | K-562 leukemia 84.7% | MALME-3M melanoma 77.5% | MDA-MB-231 breast 62.2% | RXF 393 renal 73.7% | SF-268 CNS 79.7% | SF-295 CNS 62.6% | SF-539 CNS 84.6% | UACC-257 melanoma 94.4% | M14 melanoma 91.9% | HCT-15 colon 84.7% | HT29 colon 78.2% | SNB-75 CNS 94.9% | SNB-19 CNS 76.2% | U251 CNS 76.6% | PC-3 prostate 91.7% | SK-MEL-5 melanoma 74.8% | UACC-62 melanoma 83.9% | LOX IMVI melanoma 52.4% | SK-MEL-28 melanoma 91.3%

CCN(CC)c1ccc2cc(C(Nc3ccc(Cl)cc3)c3nnnn3C(C)(C)C)c(=O)oc2c1 (stereo not given)
inactive: DU-145 prostate 93.6% | K-562 leukemia 78.9% | MALME-3M melanoma 98.1% | MDA-MB-231 breast 90.8% | RXF 393 renal 86.9% | SF-268 CNS 80.6% | SF-295 CNS 95.9% | SF-539 CNS 94.8% | UACC-257 melanoma 92.2% | M14 melanoma 97.6% | HCT-15 colon 91.8% | HT29 colon 90.7% | SNB-75 CNS 68.5% | SNB-19 CNS 87% | U251 CNS 82.6% | PC-3 prostate 71.5% | SK-MEL-5 melanoma 80% | UACC-62 melanoma 70% | LOX IMVI melanoma 72.4% | SK-MEL-28 melanoma 95.8%

COc1ccc2c3ccnc(C(F)(F)F)c3n(CCCCN)c2c1
inactive: DU-145 prostate 71.4% | K-562 leukemia 71.1% | MALME-3M melanoma 43.7% | MDA-MB-231 breast 41.5% | RXF 393 renal 49.8% | SF-268 CNS 67.5% | SF-295 CNS 59.7% | SF-539 CNS 34.6% | UACC-257 melanoma 37.9% | M14 melanoma 23.6% | HCT-15 colon 62.9% | HT29 colon 22.6% | SNB-75 CNS 49.2% | SNB-19 CNS 68% | U251 CNS 46.4% | PC-3 prostate 22.8% | SK-MEL-5 melanoma 70.7% | UACC-62 melanoma 39.2% | LOX IMVI melanoma 32.3% | SK-MEL-28 melanoma 38.6%

CCCCCCCCN(CCCCCCCC)CC(O)c1ccc(Cl)c(C)c1Cl (stereo not given)
inactive: DU-145 prostate 105% | K-562 leukemia 67.9% | MALME-3M melanoma 102% | MDA-MB-231 breast 59.1% | RXF 393 renal 87.6% | SF-268 CNS 91.9% | SF-295 CNS 59.6% | SF-539 CNS 94.3% | UACC-257 melanoma 89.4% | M14 melanoma 85.2% | HCT-15 colon 80.1% | HT29 colon 42.2% | SNB-75 CNS 86.8% | SNB-19 CNS 93.2% | U251 CNS 91.3% | PC-3 prostate 72.9% | SK-MEL-5 melanoma 101% | UACC-62 melanoma 89.2% | LOX IMVI melanoma 53.5% | SK-MEL-28 melanoma 106%
